Assay results: PubChem BioAssay (NCATS)
“And” between values parts separate entries of the source, which are not always exact repeats. Identical values can stand only once. Inconclusive results are not listed. The source made the active and inactive calls. Unless noted, calls follow the shape of the dose curve; as a rule, active = well fitted curve in the direction sought with a large enough effect; inconclusive = small, poorly fitted or top-dose-only effect, or another doubt; inactive = no such curve, though single readings can be large; an effect the other way counts as inactive or inconclusive.

What was measured:
[1] = Cellular Toxicity (caspase-3) Jurkat (AID 655);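 also: cells exposed to compound for 16 h at 37 °C before reading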
Summary of the method: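 Luminescent Caspase-Glo 3/7 read-out (20 min, room temperature) after 16 h compound treatment at 37 C of 5000 Jurkat cells per well. AC50 derived by Hill-equation fitting, scaled between DMSO basal and 100 uM tamoxifen stimulation.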

[2] = Cellular Toxicity (caspase-3) HUV-EC-C (AID 656);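 also: 0% = DMSO basal and 100% = 100 µM tamoxifen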
Summary of the method: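 Luminescent Caspase-Glo 3/7 readout after 16 h, 37 °C compound exposure of HUV-EC-C endothelial cells, 1000 per well, complete medium. AC50 derived by Hill fitting, with DMSO as baseline and 100 uM tamoxifen as full activation.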

[3] = Cellular Toxicity (caspase-3) SHSY5Y (AID 657)
Summary of the method: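 Luminescent Caspase-Glo 3/7 read-out, 1 hr room temperature, follows 16 hours of compound treatment of SH-SY5Y cells at 37 °C. Normalization: DMSO basal, 10 uM staurosporine as 100%; AC50 values from Hill-equation concentration-response fits.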

[4] = Cellular Toxicity (caspase-3) BJ (AID 658);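 also: 0% = DMSO basal and 100% = 10 µM staurosporine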
Summary of the method: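 Readout: Caspase-Glo 3/7 luminescence increase in BJ cells after 16 hr treatment at 37 °C. Staurosporine and tamoxifen served as positive controls; AC50 values came from Hill modelling of data normalized to DMSO and 10 uM staurosporine.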

[5] = Cellular Toxicity (caspase-3) MRC-5 (AID 659);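 also: 0% = DMSO basal and 100% = 10 µM staurosporine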
Summary of the method: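 Concentration-dependent caspase 3/7 activation is measured in human normal lung fibroblasts (MRC-5) following 16-hour treatment. AC50 values come from standard Hill-equation modeling of luminescence normalized to DMSO and 10 uM staurosporine.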

[6] = Cellular Toxicity (caspase-3) Mesangial (AID 660);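 also: combined caspase 3 and 7 activity read by Caspase-Glo luminescence; cells exposed to compound for 16 h before the caspase read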
Summary of the method: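 Human renal glomerular mesangial cells, 1000/well, 5 h at 37 C before 16 h compound treatment. Caspase-Glo 3/7 luminescence after 20 min; normalized to DMSO and 100 uM tamoxifen, AC50 from Hill fit.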

[7] = Cellular Toxicity (caspase-3) SK-N-SH (AID 661);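 also: 0% = DMSO basal and 100% = 10 µM staurosporine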
Summary of the method: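 Human SK-N-SH neuroblastoma cells, 1500/well, were exposed to compounds for 16 hours at 37 °C. Caspase-Glo 3/7 luminescence was normalized to DMSO (basal) and 10 uM staurosporine (100%), and AC50 came from a Hill fit.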

[8] = Cellular Toxicity (caspase-3) H-4-II-E (AID 663);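 also: cells exposed to compound for 16 hr before readout; 0% = DMSO basal and 100% = 100 µM tamoxifen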
Summary of the method: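 Apoptosis induction is scored as increased luminescence from caspase 3/7 substrate cleavage in rat hepatoma H-4-II-E cells exposed to compound for 16 hr. Activity is scaled between DMSO and 100 uM tamoxifen.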

[9] = Cellular Toxicity (caspase-3) Hek293 (AID 664);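 also: cells exposed to compound for 16 h at 37 °C before readout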
Summary of the method: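 HEK293 cells in complete medium treated 16 h at 37 °C, then Caspase-Glo 3/7 luminescence read after 20 min at room temperature. Normalized to DMSO and 100 uM tamoxifen; AC50 from Hill fit of concentration-response.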

[10] = Cellular Toxicity (caspase-3) N2a (AID 665);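 also: compound exposure lasted 16 h at 37 °C before readout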
Summary of the method: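 Mouse N2a neuroblastoma cells, 1500 per well, treated 16 h at 37 °C in complete medium; caspase-3/7 activity by Caspase-Glo luminescence after 1 h. Normalized to DMSO and 10 uM staurosporine; AC50 from Hill fits.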

[11] = Cellular Toxicity (caspase-3) NIH 3T3 (AID 666);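 also: caspase signal read after 16 h compound exposure; 0% = DMSO basal and 100% = 100 µM tamoxifen stimulation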
Summary of the method: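 Mouse NIH 3T3 fibroblasts (1000/well) treated 16 h at 37 C; caspase-3/7 activity measured by Caspase-Glo 3/7 luminescence after 20 min. Normalized to DMSO and 100 uM tamoxifen; AC50 from Hill fits.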

[12] = Cellular Toxicity (caspase-3) Renal Proximal Tubule (AID 667);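 also: cells exposed to compound for 16 hours at 37 °C before detection; 0% = DMSO basal and 100% = 10 µM staurosporine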
Summary of the method: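 Caspase 3/7 activation measured by luminescent aminoluciferin release in primary rat proximal tubule cells after 16 hr compound exposure at 37 °C. AC50 from Hill-fitted concentration-response, scaled between DMSO and 10 uM staurosporine.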

[13] = Cell Viability - LYMP2-001 (AID 921);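 also: series mostly up to about 92 µM; 0% = DMSO only and full inhibition = tetraoctylammonium bromide control wells; nearly all actives have a fitted effect of over 70% in size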
Summary of the method: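 Cellular ATP loss read by luciferase luminescence after 24 h compound exposure at 37 C in complete medium. LYMP2-001 lymphoblastoid cells, 2500/well; qHTS concentration-response data fitted with Hill equation for AC50.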

[14] = MultiTox-Fluor Cytotoxicity Assay - LYMP1-001 - Dead Cells (AID 946);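 also: 0% = DMSO and 100% = tetraoctylammonium bromide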
Summary of the method: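 AC50 from Hill fit of concentration-response; data normalized to DMSO (basal) and 15 uM tetraoctylammonium bromide (100%). LYMP1-001 lymphoblastoid cells, 2500/well, 16 hr compound at 37 C; dead-cell protease fluorescence, Ex/Em 485/520.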

[15] = MultiTox-Fluor Cytotoxicity Assay - LYMP1-001 - Live Cells (AID 947);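 also: 0% = DMSO only and full inhibition = tetraoctylammonium bromide control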
[16] = qHTS assay for small molecule agonists of the antioxidant response element (ARE) signaling pathway measured by Nrf2-dependant transcriptional activity (AID 720636; active = well fitted curve in the direction sought with a large enough effect in the repeat runs; an effect the other way counts as inactive or inconclusive; also: % of control where 0% means no effect)
Summary of the method: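 ARE-luc HepG2 cells carrying an Nrf2-responsive luciferase reporter were plated in medium with 1% dialyzed FBS, left 6 hr at 37 C to attach, then exposed to compound for 16 hr. Luciferase luminescence was read after ONE-Glo addition.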

[17] = qHTS assay for small molecule antagonists of the retinoid-related orphan receptor gamma (ROR-gamma) signaling pathway - cell viability counter screen (AID 720652; active = well fitted curve in the direction sought with a large enough effect in the repeat runs; an effect the other way counts as inactive or inconclusive;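 also: CHO reporter cells with doxycycline-induced ROR-gamma expression; series mostly up to about 92 µM; compound exposure lasted 16 hr before ATP read; % is scaled to controls: 0 for no effect and ±100 for the full control effect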)
Summary of the method: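 CHO cells carrying TET-inducible ROR and RORE-luciferase reporter, plated 5 hr, then dosed with compound plus doxycycline. After 16 hr at 37 C, viability read as intracellular ATP by CellTiter-Glo luminescence.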

[18] = qHTS assay for small molecule agonists of the antioxidant response element (ARE) signaling pathway measured by Nrf2-dependant transcriptional activity - cell viability counter screen (AID 720653; active = well fitted curve in the direction sought with a large enough effect in the repeat runs; an effect the other way counts as inactive or inconclusive; also: % is scaled to controls: 0 for no effect and ±100 for the full control effect); settings: ARE-bla HepG2 viability, CellTiter-Glo ATP luminescence, 16 h; hits give low values
Summary of the method: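 Cytotoxicity counter screen: intracellular ATP quantified by CellTiter-Glo luminescence in the same ARE-bla HepG2 plates, after 16 h compound exposure and a 2 h beta-lactamase substrate step.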

[19] = qHTS assay for cell viability of HEK293 cells (AID 743288); settings: ATP luminescence (CellTiter-Glo), 18 h, hits give low values; also: % is scaled to controls: 0 for no effect and ±100 for the full control effect; nearly all actives have a fitted effect of over 50% in size
Summary of the method: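 Total intracellular ATP, measured with a luciferase-coupled reagent, indicates the number of viable HEK293 cells. Exposure to test chemicals lasts 18 h at 37 C in 1,536-well format at 2,000 cells/well.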

[20] = qHTS assay for cell viability of the p53RE-bla HCT-116 cell line (AID 743292); also: % is scaled to controls: 0 for no effect and ±100 for the full control effect; nearly all actives have a fitted effect of over 55% in size
Summary of the method: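 CellSensor p53RE-bla HCT-116 cells, 4,000/well, preincubated 5 h at 37 C, then exposed to compounds in DMSO for 16 h at 37 C. Viability read as CellTiter-Glo luminescence (intracellular ATP) after 30 min at room temperature.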

Measured: max response

COS(C)(=O)=O
inactive: [1] | [2] | [3] | [4] | [5] | [6] | [7] | [8] | [9] | [10] | [11] | [12] | [13] | [14] | [15] | [16] | [17] | [18] -2.28% | [19] 1.66% | [20]

C=CC(C)(O)CCC=C(C)C (stereo not given)
inactive: [1] | [2] | [3] | [4] | [5] | [6] | [7] | [8] | [9] | [10] | [11] | [12] | [13] | [14] | [15] | [16] | [17] | [18] 12.9% and 1.07% | [19] 5.28% and -11.2% | [20]

C=C(C)[C@H]1CC=C(C)C(=O)C1
inactive: [1] | [2] | [3] | [4] | [5] | [6] | [7] | [8] | [9] | [10] | [11] | [12] | [13] | [14] | [15] | [16] | [17] | [18] -9.52% and 8.39% | [19] -10.1% and -1.01% | [20]

CC1=CC(=O)CC(C)(C)C1(O)/C=C/C(C)=C\C(=O)O (stereo not given)
inactive: [1] | [2] | [3] | [4] | [5] | [6] | [7] | [8] | [9] | [10] | [11] | [12] | [13] | [14] | [15] | [16] | [17] | [18] 6.26% | [19] 11% | [20]

Cc1occc(=O)c1O
inactive: [1] | [2] | [3] | [4] | [5] | [6] | [7] | [8] | [9] | [10] | [11] | [12] | [13] | [14] | [15] | [16] | [17] | [18] 5.21% | [19] 0.312% | [20]
